Columns and labels:
Conditions in all cases: concentration: 1 μM, replicates: in singlicate; n = 1
TTK = test system: TTK
TXK = test system: TXK
[1] = test system: TYK2(JH1domain-catalytic)
[2] = test system: TYK2(JH2domain-pseudokinase)
TYRO3 = test system: TYRO3
ULK1 = test system: ULK1
ULK2 = test system: ULK2
ULK3 = test system: ULK3
VEGFR2 = test system: T1, VEGFR2
T1 construct: gene KDR

VPS34 = test system: T2, VPS34
T2 construct: gene PIK3C3

VRK2 = test system: VRK2
WEE1 = test system: WEE1
WEE2 = test system: WEE2
WNK1 = test system: WNK1
WNK2 = test system: WNK2
WNK3 = test system: WNK3
WNK4 = test system: WNK4
YANK1 = test system: T3, YANK1
T3 construct: gene STK32A

YANK2 = test system: T4, YANK2
T4 construct: gene STK32B

YANK3 = test system: T5, YANK3
T5 construct: gene STK32C
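Also: KINOMEscan kinase panel screen.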

SMILES	%Inh (TTK)	%Inh (TXK)	%Inh [1]	%Inh [2]	%Inh (TYRO3)	%Inh (ULK1)	%Inh (ULK2)	%Inh (ULK3)	%Inh (VEGFR2)	%Inh (VPS34)	%Inh (VRK2)	%Inh (WEE1)	%Inh (WEE2)	%Inh (WNK1)	%Inh (WNK2)	%Inh (WNK3)	%Inh (WNK4)	%Inh (YANK1)	%Inh (YANK2)	%Inh (YANK3)
CCCc1ccc(S(=O)(=O)NC2CCN(c3ccnc(Nc4ccc(F)cc4)n3)C2)cc1 (centres unmarked) [GSK1379715]	0%	73%	26%	30%	0%	16%	0%	4%	0%	0%	7%	6%	0%	17%	0%	20%	4%	18%	0%	100%
COC(=O)c1c(-c2ccccc2)c2cc(C(=O)O)ccc2c(=O)n1Cc1ccccc1	4%	0%	0%	4%	7%	0%	0%	0%	0%	9%	0%	0%	0%	0%	0%	0%	3%	0%	3%	2%
CC1=C(C(=O)Nc2cc3cn[nH]c3cc2F)C(c2ccc(C(F)(F)F)cc2)CC(=O)N1 (centres unmarked) [GSK429286]	25%	21%	14%	3%	12%	0%	0%	34%	0%	0%	0%	12%	20%	20%	61%	3%	0%	8%	0%	24%
Cc1ccc(C(=O)Nc2ccc(Nc3ccnc4cc(-c5ccccn5)ccc34)cc2O)cc1.Cl [GW440146]	0%	5%	28%	19%	0%	0%	0%	3%	13%	0%	0%	39%	0%	10%	8%	36%	39%	0%	14%	30%
COc1cc2ncnc(Nc3ccc4nc(-c5ccccc5)[nH]c4c3)c2cc1OC.Cl [GW282450]	30%	0%	9%	10%	0%	1%	0%	2%	27%	7%	0%	0%	0%	10%	16%	6%	0%	2%	0%	9%
Cc1cc(-c2ccc3c(c2)CC[C@@H](N[C@@H](C)c2ccccc2)C3)cnc1N.Cl [GW412617]	0%	16%	24%	6%	17%	19%	8%	16%	1%	68%	0%	18%	11%	0%	0%	7%	0%	2%	4%	33%
Nc1nc(-c2nccs2)c(-c2ccnc3ccccc23)s1 [GW693542]	14%	5%	0%	9%	18%	8%	0%	0%	0%	0%	0%	22%	9%	20%	28%	35%	28%	9%	3%	0%
Cc1csc(-c2nc(Nc3ccncc3)c3ccccc3n2)n1 [GW869640]	35%	0%	100%	83%	0%	33%	23%	50%	36%	33%	20%	1%	12%	37%	0%	33%	13%	2%	3%	43%
Cc1cc(NCC(c2ccccc2)c2ccccc2)nc(NCc2ccc(C(F)(F)F)cc2)n1 [GW497681]	0%	0%	9%	23%	0%	0%	0%	0%	0%	0%	0%	11%	0%	0%	0%	27%	37%	0%	0%	0%
COc1ccccc1CNC(=O)c1cc(C(=O)c2ccccc2C)c[nH]1 [GSK364507]	0%	27%	5%	21%	15%	4%	0%	9%	0%	1%	0%	9%	12%	10%	12%	25%	32%	10%	0%	23%
